From the supplement of paper PMC6555819

Experiments:
Assay in all cases: PBM binding z-score (relative to random genomic background probes); higher = stronger binding; sequences stand for … in GC…GCGATTGACAGCGTAGAATGAAGG
[1] = system: FXR:RXRa (NR concentration 270 nM, RXRa partner concentration 90 nM)
In short: (§1)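 Antibodies against each partner of ligand-free nuclear receptor dimers (one per run) detected binding on custom Agilent 4×180K protein-binding microarrays after 1 h incubation. The double-stranded probes had 34-nt variable regions carrying direct-repeat seeds, single-nucleotide variants, half-site ablations and random human genomic background sequences. Binding z-scores, from regression-normalized fluorescence, use the random background probes as reference.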

[2] = system: LXRa:RXRa (NR concentration 270 nM, RXRa partner concentration 90 nM)
In short: as §1

[3] = system: LXRa homodimer (NR concentration 270 nM)
In short: as §1

[4] = system: LXRb:RXRa (NR concentration 270 nM, RXRa partner concentration 90 nM)
In short: as §1

[5] = system: LXRb homodimer (NR concentration 270 nM)
In short: as §1

[6] = system: PPARa:RXRa (NR concentration 270 nM, RXRa partner concentration 90 nM)
In short: as §1

[7] = system: PPARg:RXRa (NR concentration 180 nM, RXRa partner concentration 90 nM)
In short: as §1

[8] = system: PPARg:RXRa 270nM:90nM, anti-RXR (NR concentration 270 nM, RXRa partner concentration 90 nM)
In short: as §1

[9] = system: PPARg:RXRa 30nM:10nM, anti-RXR (NR concentration 30 nM, RXRa partner concentration 10 nM)
In short: as §1

[10] = system: PPARg:RXRa 90nM:30nM, anti-RXR (NR concentration 90 nM, RXRa partner concentration 30 nM)
In short: as §1

Sequence	PBM binding z-score [1]	PBM binding z-score [2]	PBM binding z-score [3]	PBM binding z-score [4]	PBM binding z-score [5]	PBM binding z-score [6]	PBM binding z-score [7]	PBM binding z-score [8]	PBM binding z-score [9]	PBM binding z-score [10]
CCTACTGGGCCATTAGGTCATTGATATCAACGTT	1.06	0.977	0.832	1.24	-0.52	2.76	3.46	3.68	1.32	3.03
CCTATTAGTTGGCCATAAGGGCAACCGAAGCTCG	0.403	0.0422	-0.122	-0.00443	-0.0843	0.154	0.332	0.665	-0.257	0.493
CAAACTAGGTCAAGAGGTCACAGTCCGCTTCCCG	6.79	5.84	4.4	4.97	1.01	6.61	10.2	8.35	7.25	8.69
CATACAGGGTCAGCTAGTCCAGAGTAGGGACGGC	4.47	2.76	-0.017	2.18	0.191	4.2	3.22	2.78	0.664	2.06
ACTTCCGGGTCAACGAGGTTATAGCACGCGTATA	6.37	4.46	0.851	4.24	1.38	5.23	6.06	5.53	2.51	4.51
ACTAGTTGGTCAGCGGAGGTCACACACAATTCGG	2.84	3.44	3.05	3.15	0.932	3.52	1.91	2.26	1.3	1.68
ATCTCTAGGTAAGACTCAGTTTAGTGAAGAACGC	0.613	0.734	0.489	0.362	0.843	-0.0694	0.158	0.112	0.213	0.579
CCTATTAGTTGACCATAAGGACAACCGAAGCTCG	1.29	0.43	0.89	0.473	1.33	0.262	0.871	0.107	0.251	0.449
TTACCAACGTGAAGGTCGTTGATCCCTCTGTAGA	1.87	1.9	0.292	1.88	-0.33	1.35	0.00743	0.541	0.511	0.656
GGAACGAGGGCATTCGAGTTTATAGCATGGCGAT	1.12	4.61	0.296	0.629	-0.537	1.57	0.982	0.798	-0.0706	0.209
TCTAGCAGGCCAGAGGGTCAGTCAAGAGGTACGG	0.425	0.152	-0.884	0.413	-1.51	1.35	0.768	1.81	1.49	1.68
TTACCATGGTGAAGGTCGTTGATCCCTCTGTAGA	1.59	1.54	-0.212	1.35	-0.704	1.64	1.06	2.74	1.09	2.44
AGAACGAGGGCAATGAGTTGATAGAACGGGTGGC	0.324	0.221	-0.321	-0.103	-0.564	0.984	1.53	0.857	0.188	0.62
ACAGTCAGGTGAGTGAAGGTAACTCAGCTGGACG	0.264	0.217	-0.578	-0.682	-0.538	-0.317	0.268	0.101	-0.17	-0.277
CCGACTGGGGAAAGGTTACCATAACGCACAGCCA	0.564	1.86	0.0866	1.75	-0.554	2.76	2.69	3.64	1.61	3.26
AGAACGAGGGCAATGAGTTGATAGCCCGGGTGGC	0.0897	0.0637	-0.355	-0.437	-0.943	1.34	1.01	0.868	-0.3	0.416
GCTCGGAGGACAAGGTCAGAACTTTGTCCGTAGA	1.86	1.64	-0.253	1.31	-0.462	2.22	0.592	1.57	0.0801	0.802
TTACCAAGGTGAAAGGGCGTTGATGCACGCCTTG	1.12	0.702	-0.488	0.742	-0.657	3.48	5.55	5.63	4.32	5.82
CCAGACAGGTGAGACGGTAACTCAGCCTCGATTA	-0.078	-0.00881	0.268	-0.263	-0.377	0.144	0.367	0.232	-0.249	-0.285
